# Experimental data: ChEMBL document CHEMBL1961873, “Compounds: GSK PKIS; Assays: Nanosyn kinase panel” (2012)
# Values joined by “and” are separate entries in the source; they are usually repeats but may differ in a detail not shown here. Equal values may be shown once.
# Legend:
# [1] = biological target: Tyrosine-protein kinase SYK (Homo sapiens) (UniProt P43405); settings: at 1 µM
# [2] = biological target: T1, Tyrosine-protein kinase Tec (Homo sapiens) (UniProt P42680); settings: at 0.1 µM
# T1 sequence (whole entry): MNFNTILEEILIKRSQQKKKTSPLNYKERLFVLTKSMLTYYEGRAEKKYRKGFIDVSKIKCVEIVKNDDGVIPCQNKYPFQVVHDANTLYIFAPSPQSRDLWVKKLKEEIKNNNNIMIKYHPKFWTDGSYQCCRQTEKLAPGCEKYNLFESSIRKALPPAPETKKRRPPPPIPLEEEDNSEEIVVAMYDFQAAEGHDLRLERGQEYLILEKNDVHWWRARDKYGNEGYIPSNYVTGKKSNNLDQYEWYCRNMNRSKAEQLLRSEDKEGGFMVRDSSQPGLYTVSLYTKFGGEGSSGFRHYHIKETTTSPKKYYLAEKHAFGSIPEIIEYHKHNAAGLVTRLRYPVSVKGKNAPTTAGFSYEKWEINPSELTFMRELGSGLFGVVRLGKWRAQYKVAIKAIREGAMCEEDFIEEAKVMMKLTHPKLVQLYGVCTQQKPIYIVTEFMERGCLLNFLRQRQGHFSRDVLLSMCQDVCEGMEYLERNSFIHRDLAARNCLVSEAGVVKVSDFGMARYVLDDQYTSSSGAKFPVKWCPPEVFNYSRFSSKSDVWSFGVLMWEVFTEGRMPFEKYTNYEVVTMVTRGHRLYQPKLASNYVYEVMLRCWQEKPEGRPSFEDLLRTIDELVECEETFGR
# [3] = biological target: T1, Tyrosine-protein kinase Tec (Homo sapiens); settings: at 1 µM
# [4] = biological target: Angiopoietin-1 receptor (Homo sapiens) (UniProt Q02763); settings: at 0.1 µM
# [5] = biological target: Angiopoietin-1 receptor (Homo sapiens) (UniProt Q02763); settings: at 1 µM
# [6] = biological target: T2, Non-receptor tyrosine-protein kinase TNK1 (Homo sapiens) (UniProt Q13470); settings: at 0.1 µM
# T2 sequence (whole entry): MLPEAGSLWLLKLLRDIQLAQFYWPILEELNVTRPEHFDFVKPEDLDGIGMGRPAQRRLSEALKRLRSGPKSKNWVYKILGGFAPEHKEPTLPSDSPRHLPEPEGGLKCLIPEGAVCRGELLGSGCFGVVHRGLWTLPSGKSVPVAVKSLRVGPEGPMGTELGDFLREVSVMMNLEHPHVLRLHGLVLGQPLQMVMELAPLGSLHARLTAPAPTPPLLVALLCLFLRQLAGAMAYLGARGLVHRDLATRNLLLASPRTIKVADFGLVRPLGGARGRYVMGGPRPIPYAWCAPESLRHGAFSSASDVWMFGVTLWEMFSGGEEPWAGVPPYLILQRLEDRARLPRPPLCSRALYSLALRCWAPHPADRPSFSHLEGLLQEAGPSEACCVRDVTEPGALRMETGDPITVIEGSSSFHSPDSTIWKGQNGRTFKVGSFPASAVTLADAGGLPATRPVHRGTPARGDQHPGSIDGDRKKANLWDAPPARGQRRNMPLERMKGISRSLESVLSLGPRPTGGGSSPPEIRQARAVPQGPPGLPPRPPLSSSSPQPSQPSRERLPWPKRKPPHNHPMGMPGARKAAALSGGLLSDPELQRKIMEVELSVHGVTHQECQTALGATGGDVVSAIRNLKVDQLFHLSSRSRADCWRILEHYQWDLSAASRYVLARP
# [7] = biological target: T2, Non-receptor tyrosine-protein kinase TNK1 (Homo sapiens); settings: at 1 µM
# [8] = biological target: Activated CDC42 kinase 1 (Homo sapiens) (UniProt Q07912); settings: at 0.1 µM
# [9] = biological target: Activated CDC42 kinase 1 (Homo sapiens) (UniProt Q07912); settings: at 1 µM
# [10] = biological target: High affinity nerve growth factor receptor (Homo sapiens) (UniProt P04629); settings: at 0.1 µM;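 further: each value is a mean of replicate percent inhibition readings against TRKA kinase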
# Sequence of High affinity nerve growth factor receptor (Homo sapiens) (P04629 33-796 limits assumed): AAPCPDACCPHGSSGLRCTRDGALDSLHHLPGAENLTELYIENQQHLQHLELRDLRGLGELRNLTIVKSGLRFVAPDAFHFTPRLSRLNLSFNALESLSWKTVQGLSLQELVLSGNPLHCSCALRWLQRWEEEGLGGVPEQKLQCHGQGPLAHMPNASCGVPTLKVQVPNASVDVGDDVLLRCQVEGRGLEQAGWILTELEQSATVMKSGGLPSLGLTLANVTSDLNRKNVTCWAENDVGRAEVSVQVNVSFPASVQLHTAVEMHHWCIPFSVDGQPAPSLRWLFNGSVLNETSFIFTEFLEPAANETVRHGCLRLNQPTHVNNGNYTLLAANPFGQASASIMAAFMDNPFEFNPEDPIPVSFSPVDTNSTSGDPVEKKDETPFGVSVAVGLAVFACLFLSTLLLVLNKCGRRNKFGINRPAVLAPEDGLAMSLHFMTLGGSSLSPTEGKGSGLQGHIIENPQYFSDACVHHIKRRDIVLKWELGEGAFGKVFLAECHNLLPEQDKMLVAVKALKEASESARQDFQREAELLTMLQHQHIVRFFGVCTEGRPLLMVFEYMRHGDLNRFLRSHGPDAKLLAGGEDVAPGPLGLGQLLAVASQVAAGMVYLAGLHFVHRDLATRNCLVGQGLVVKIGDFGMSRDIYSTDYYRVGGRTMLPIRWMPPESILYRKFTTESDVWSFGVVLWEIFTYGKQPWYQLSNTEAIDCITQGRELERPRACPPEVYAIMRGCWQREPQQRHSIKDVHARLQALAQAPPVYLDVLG
# Sequence of Angiopoietin-1 receptor (Homo sapiens) (Q02763 whole entry): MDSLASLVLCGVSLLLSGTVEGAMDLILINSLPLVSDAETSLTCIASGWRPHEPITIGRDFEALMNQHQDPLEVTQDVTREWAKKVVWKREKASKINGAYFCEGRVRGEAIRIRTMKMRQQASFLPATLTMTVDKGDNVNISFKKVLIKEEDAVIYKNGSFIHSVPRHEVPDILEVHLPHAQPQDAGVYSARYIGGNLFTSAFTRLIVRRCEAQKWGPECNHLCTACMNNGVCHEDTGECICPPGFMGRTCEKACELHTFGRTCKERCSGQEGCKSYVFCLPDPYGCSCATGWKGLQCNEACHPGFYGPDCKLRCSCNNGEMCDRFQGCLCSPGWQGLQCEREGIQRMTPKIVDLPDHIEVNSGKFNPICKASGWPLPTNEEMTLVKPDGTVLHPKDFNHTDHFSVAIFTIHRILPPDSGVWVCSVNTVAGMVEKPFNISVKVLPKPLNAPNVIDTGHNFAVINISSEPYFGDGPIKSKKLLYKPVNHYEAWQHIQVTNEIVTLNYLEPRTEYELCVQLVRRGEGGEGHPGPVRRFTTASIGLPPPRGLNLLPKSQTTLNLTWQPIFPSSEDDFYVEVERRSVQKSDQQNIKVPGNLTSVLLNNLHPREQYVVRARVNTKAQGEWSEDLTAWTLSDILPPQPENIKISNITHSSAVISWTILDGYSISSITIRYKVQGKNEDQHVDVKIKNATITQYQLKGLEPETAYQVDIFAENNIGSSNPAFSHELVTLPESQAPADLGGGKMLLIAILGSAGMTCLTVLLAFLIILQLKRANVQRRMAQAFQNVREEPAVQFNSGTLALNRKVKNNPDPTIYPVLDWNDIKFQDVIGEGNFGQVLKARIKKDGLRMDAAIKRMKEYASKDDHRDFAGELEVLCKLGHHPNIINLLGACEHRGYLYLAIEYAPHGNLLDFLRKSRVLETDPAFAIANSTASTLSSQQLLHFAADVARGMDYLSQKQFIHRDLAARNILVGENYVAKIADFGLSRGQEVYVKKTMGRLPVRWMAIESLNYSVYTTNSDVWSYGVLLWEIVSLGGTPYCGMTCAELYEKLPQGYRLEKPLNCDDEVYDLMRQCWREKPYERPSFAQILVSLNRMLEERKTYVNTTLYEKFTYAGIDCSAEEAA
# Sequence of Activated CDC42 kinase 1 (Homo sapiens) (Q07912 whole entry, looked up): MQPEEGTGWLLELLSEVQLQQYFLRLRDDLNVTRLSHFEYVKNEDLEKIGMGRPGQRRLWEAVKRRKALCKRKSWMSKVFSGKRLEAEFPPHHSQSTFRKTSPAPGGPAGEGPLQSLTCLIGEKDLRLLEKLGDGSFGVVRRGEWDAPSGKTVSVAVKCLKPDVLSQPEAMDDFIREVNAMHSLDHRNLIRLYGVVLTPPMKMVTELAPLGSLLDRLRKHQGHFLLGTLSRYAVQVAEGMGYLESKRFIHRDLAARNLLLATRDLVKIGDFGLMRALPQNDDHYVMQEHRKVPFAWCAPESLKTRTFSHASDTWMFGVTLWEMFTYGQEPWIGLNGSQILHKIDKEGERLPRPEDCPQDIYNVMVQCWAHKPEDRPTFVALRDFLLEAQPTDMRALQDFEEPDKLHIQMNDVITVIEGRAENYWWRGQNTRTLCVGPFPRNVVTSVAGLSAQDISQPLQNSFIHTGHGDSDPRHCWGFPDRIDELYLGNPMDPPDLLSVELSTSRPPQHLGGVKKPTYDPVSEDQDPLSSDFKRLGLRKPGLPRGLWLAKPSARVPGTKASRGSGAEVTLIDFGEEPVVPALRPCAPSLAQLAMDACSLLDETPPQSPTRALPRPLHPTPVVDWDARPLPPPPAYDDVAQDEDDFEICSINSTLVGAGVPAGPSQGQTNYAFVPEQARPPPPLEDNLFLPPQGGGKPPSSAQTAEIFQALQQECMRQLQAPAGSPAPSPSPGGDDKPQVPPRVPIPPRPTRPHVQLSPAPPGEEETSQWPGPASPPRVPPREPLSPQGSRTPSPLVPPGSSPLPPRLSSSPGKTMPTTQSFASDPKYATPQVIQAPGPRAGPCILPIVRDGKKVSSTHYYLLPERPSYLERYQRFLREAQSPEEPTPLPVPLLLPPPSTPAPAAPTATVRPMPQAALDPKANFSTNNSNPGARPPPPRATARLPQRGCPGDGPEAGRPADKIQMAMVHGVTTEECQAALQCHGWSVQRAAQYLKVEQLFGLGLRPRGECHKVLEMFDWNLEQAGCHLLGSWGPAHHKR
SMILES,inhibition [1],inhibition [2],inhibition [3],inhibition [4],inhibition [5],inhibition [6],inhibition [7],inhibition [8],inhibition [9],inhibition [10]
COC(=O)Nc1nc2ccc(Oc3ccc(NC(=O)Nc4cc(C(F)(F)F)ccc4F)cc3)cc2s1,0.26%,1.25%,-0.83%,50.8%,78%,11.5%,27.2%,0.46%,1.35%,24.2%
CC(C)c1ccc(-c2cc(-c3c[nH]nc3-c3ccccn3)ccn2)cc1,1.09%,2.3%,2.11%,4.71%,6.64%,0.85%,-0.32%,0.23%,0.19%,0.99%
Fc1cccc(COc2ccc(Nc3ncncc3C#Cc3ccccc3)cc2Cl)c1,-0.97%,4.69%,4.11%,1.87%,2.11%,1.37%,9.13%,1.84%,3.24%,2.85%
O=C1Nc2ccccc2/C1=C1\CCc2cc(O)ccc21,-3.48%,5.96%,10.2%,4.53%,7.58%,11.5%,45.2%,0.75%,1.9%,18.6%
COc1cc(N2CCN(C(C)C)CC2)ccc1Nc1nc(Nc2cccc3ncccc23)c2cc[nH]c2n1,-0.52%,0.93%,-0.14%,3.15%,7.32%,0.11%,22.3%,1.12%,13.2%,1.86%
CN(c1ccc(NC(=O)NCCN2CCOCC2)cc1)c1ccnc(Nc2ccc(CS(C)(=O)=O)cc2)n1,-6.78%,5.49%,24.8%,3.99%,29.3%,15.5%,63.5%,1.35%,8.46%,1.46%
FC(F)(F)CNc1nccc(-c2cnn3ncccc23)n1,-3.33%,0.22%,2.62%,1.95%,3.61%,0.51%,4.99%,0.71%,-0.17%,-0.41%
CC1(C)CC(n2cnc(-c3ccc(F)cc3)c2-c2ccnc(N)n2)CC(C)(C)N1,0.92%,1.41%,-0.41%,1.61%,3.96%,-0.43%,-1.61%,-0.24%,0.43%,6.46%
COc1cccc(Nc2nccc(-c3cnn4ncccc34)n2)c1,34.2%,4.27%,25.1%,5.94%,21.3%,15.3%,65.9%,1.79%,21.7%,4.75%
CN(C)CCNC(=O)Nc1ccc(N(C)c2ccnc(Nc3ccc(CS(C)(=O)=O)cc3)n2)cc1,-4.22%,5.73%,14.7%,2.91%,12.6%,12.7%,47.1%,1.49%,4.15%,1.76%
c1cnn2ncc(-c3ccnc(NCCCN4CCOCC4)n3)c2c1,0.5%,2.64%,3.12%,2.79%,3.09%,1.04%,-1.51%,0.23%,-0.49%,2.69%
OCCCNc1nccc(-c2c(-c3ccc(F)cc3)nn3cc(C(F)(F)F)ccc23)n1,0.36%,3.37%,5.41%,2.38%,5.06%,0.14%,3.92%,0.22%,1.57%,3.24%
Fc1ccc(Nc2nccc(-c3c(-c4ccc(C(F)(F)F)cc4)nn4ncccc34)n2)cc1F,-0.68%,4.32%,6.72%,1.72%,1.95%,3.85%,-0.46%,1.2%,0.83%,2.39%
CN1CCC(C(=O)Nc2n[nH]c3nc(-c4ccc(O)cc4)c(Br)cc23)CC1,-0.04% and 0.42%,-1.21% and 2.96%,1.24% and 2.96%,3.01% and 5.98%,7.84% and 7.69%,3.57% and 0.52%,6.51% and 6.06%,0.92% and 0.24%,1.76% and 1.56%,1.13% and 2.68%
COc1cc(Nc2ncc(-c3ccccc3)o2)cc(OC)c1,-7.57%,2.12%,7.94%,3.94%,7.85%,2.49%,31.1%,1.44%,3.07%,3.5%
NS(=O)(=O)c1ccc(N/N=C2\C(=O)Nc3ccc(C(=O)NCc4ccncc4)cc32)cc1,-2.54%,3.82%,7.13%,-0.94%,1.16%,3.58%,17.5%,0.57%,2.58%,4.11%
